# Screening results from PubChem.
# This is one part of a sample in which hits are shown more often than they occur.
# Menin-MLL TR inh = qHTS Assay for Inhibitors Targeting the Menin-MLL Interaction in MLL Related Leukemias: Competition With Texas Red Labeled MLL-derived Mutant Peptide. Potency, µM (series often up to 61.6 µM), inactives show at the highest dose FP activity change, negative = inhibition, most hits filed as inhibitors. actives 0.23% (n = 270,000). Menin + Texas Red MLL mutant peptide, fluorescence polarization. O00255; active = well fitted inhibition curve with a large enough effect in the polarisation, with a control signal flat, not every such curve was filed as active; inconclusive = small, poorly fitted or top-dose-only effect, or effect the other way, or a change in a side signal; inactive = no such curve, though single readings can be large or run the other way; the % refers to the polarisation; note: potency is the fitted concentration of half-maximal effect; % of control where 0% means no effect
# Menin-MLL FL inh = qHTS Assay for Inhibitors Targeting the Menin-MLL Interaction in MLL Related Leukemias: Competition With Fluorescein Labeled MLL-derived Peptide; FP activity change, % at 61.4 µM; 290,000 tested, under 10 active; Fluorescence polarization, fluorescein-MLL peptide displacement from menin; AID 1766, 2009; active = well fitted curve in the direction sought with a large enough effect in the polarisation, not every such curve was filed as active; inconclusive = small, poorly fitted or top-dose-only effect, or effect the other way, or a change in a side signal; inactive = no such curve, though single readings can be large or run the other way; the % refers to the polarisation; note: % of control where 0% means no effect
# ClpP mod = qHTS Assay for Activators of ClpP | purified B. subtilis ClpP, FRET peptide cleavage, 20 min | Potency, µM (titrated, usually from 57.5 µM), for inactives: at the highest dose activity change, negative = active | actives 1.9% (n = 340,000); active = well fitted falling curve with a large enough effect; inconclusive = small, poorly fitted or top-dose-only effect; inactive = no such curve, though single readings can be large or run the other way; note: potency is the fitted concentration of half-maximal effect; the source files actives as falling curves though it sought activators and does not explain the sign; nearly all actives have a fitted effect of over 65% in size
#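 Purified B. subtilis ClpP, 10 microg/mL final in Tris/HCl pH8 with KCl, BSA, glycerol and Tween-20, cleaved an Abz/nitrotyrosine-quenched decapeptide. Fluorescence (ex 320, em 430) was read at 0 and 20 min at room temperature. Delta was normalized to 5.8 microM ADEP and DMSO/no-enzyme controls.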
# CXXC DNA block = qHTS Fluorescence Polarization Assay for Inhibitors of MLL CXXC domain - DNA interaction; Histone-lysine N-methyltransferase 2A (Homo sapiens), Q03164; actives 0.037% (n = 290,000); Potency, µM (top dose mostly 115 µM), without a hit: top-dose activity change, negative = inhibition, hits mostly inhibitors; MLL-CXXC / FITC-HOXA9 DNA fluorescence polarization; active = well fitted inhibition curve with a large enough effect in the polarisation, with a control signal flat, not every such curve was filed as active; inconclusive = small, poorly fitted or top-dose-only effect, or effect the other way, or a change in a side signal; inactive = no such curve, though single readings can be large or run the other way; the % refers to the polarisation; note: potency is the fitted concentration of half-maximal effect
#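 Steps: dispense CXXC domain solution (7 uM) → pin compounds or unlabeled HOX-A9 DNA control → 5 min ambient → add FLSN-HOX-A9 solution (50 nM) → spin → 30 min ambient → fluorescence polarization. Tris pH 7.5/NaCl/DTT/BSA buffer.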
# p53 reactivation = qHTS assay for re-activators of p53 using a Luc reporter; H1299 p53-A138V BP100-luciferase reporter, luminescence, 24 h; Potency, µM (highest dose often 92.2 µM), for inactives: top-dose activity change, positive = activation, usual class: activators; actives 0.063% (n = 320,000); AID 504706, 2011; active = well fitted activation curve with a large enough effect; inconclusive = small, poorly fitted or top-dose-only effect; inactive = no such curve, though single readings can be large or run the other way; note: potency is the fitted concentration of half-maximal effect; % of control where 0% means no effect; nearly all actives have a fitted effect of over 45% in size
#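 p53-null H1299 cells stably carrying temperature-sensitive p53-A138V and a BP100-luciferase reporter were pinned with compounds (4-point, 1:5 series) and held 24 hrs at 37 deg C. Luminescence was read 10 min after detection reagent.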
# Numbers without * were called inactive; ? = inconclusive; nt = no result shown; ! = not confirmed by another sample; [ ] = remark or other dose.
SMILES,Menin-MLL TR inh,Menin-MLL FL inh,ClpP mod,CXXC DNA block,p53 reactivation
CCOc1ccc2oc(C(=O)NCc3nc4ccccc4[nH]3)c(C)c2c1,2.8%,1.2,35.5µM*,-0.8%,3.9%
CCN(CC)C(=O)Cn1cc(C(=O)C(=O)NCC2COc3ccccc3O2)c2ccccc21 (stereo not given),-2.0%,-20.3,20µM*,6.5%,0.2%
COc1cccc(-c2nn(C)c3sc(C(=O)NCc4ccc(C)cc4)cc23)c1,0.1%,1.9,20µM*!,19.2%,-0.6%
NC(=O)C1CCN(C(=O)c2cc(-c3ccc(Cl)s3)nc3ccccc23)CC1,nt,nt,4.1%,nt,-8.3%
C=C(C)C(=O)OCCOC(=O)C(=C)C,19.5%,-1.1,nt,nt,nt
CN(C)c1ccc(N=Nc2ccnc3ccccc23)cc1,nt,nt,-0.5%,nt,nt
COc1cc2cc(CN(C(=O)NC3CCCCC3)C3CCCC3)c(=O)[nH]c2cc1OC,-15.3%,1.9,25.1µM*,-7.1%,-4.8%
CC(C)COc1ccc(CC(=O)NO)cc1,nt,nt,1.6%,nt,nt
CCN(CC(=O)NCCc1ccc(F)cc1)Cc1nc2ccccc2c(=O)[nH]1,nt,4.1,-0.7%,-17.2%,6.0%
Cc1cc2ccccc2c[n+]1C,nt,nt,4.3%,nt,nt
COc1ccc(C(=O)c2oc3ccccc3c2NC(=O)c2cc(=O)c3ccc(C)cc3o2)cc1Cl,nt,nt,1.7%,nt,nt
COC(=O)c1ccn(CSc2cc(Cl)ccc2Cl)n1,nt,nt,0.1%,nt,-4.1%
C/C(=N\NC(=O)c1nc2ccccn2c1C)c1cccc([N+](=O)[O-])c1,-6.6%,-0.1,17.8µM*,-19.9%,12.6%
Cc1ccc(O)c(-c2cc(C(F)(F)C(F)F)nc(-c3ccccc3)n2)c1,nt,4.6,25.1µM*,4.6%,0.1%
CCOc1ccc(-c2cc(C(=O)N3CCN(c4ccccn4)CC3)c3ccccc3n2)cc1,-7.9%,-0.8,3.7%,4.3%,?
Cc1nc2c(C(=O)N3CCN(C)CC3)cnn2c(C)c1Cc1ccc(Cl)cc1,-11.7%,-0.2,25.1µM*,-2.0%,-1.3%
c1ccc(Cc2c(-c3ccccc3)nc3c4ccccc4ccn23)cc1,nt,nt,31.6µM*,nt,nt
CC(CC(C)(C)C)CP(=O)(O)CC(C)CC(C)(C)C (stereo not given),-14.7%,-1.9,nt,nt,nt
O=C(c1ccccc1)N1N=C(c2ccccc2O)CC1c1ccccc1 (stereo not given),28.2µM*,3.0,-2.6%,?,6.1%
CCOC(=O)COc1ccc2c(c1)C(=O)CC1(CCCCC1)O2,-14.3%,3.5,28.2µM*,-6.2%,-3.5%
C(=C\c1ccnc2ccccc12)/c1ccc(-[n+]2cc[n+](-c3ccc(/C=C/c4ccnc5ccccc45)cc3)cc2)cc1,nt,nt,-3.7%,nt,nt
Cc1cccc(NC2=CC(=O)OC(C)C2)c1 (stereo not given),-6.2%,2.2,28.2µM*,0.6%,-8.3%
c1csc(C2Nc3ccccc3-c3nc4ccccc4n32)c1 (stereo not given),22.6%,nt,10.7%,8.1%,?
O=C(c1ccc(Cn2c(=S)[nH]c3ccc(N4CCOCC4)cc3c2=O)cc1)N1CCN(c2ccc(F)cc2)CC1,9.7%,2.3,20µM*,8.1%,8.1%
O=C(Nc1sc2c(c1C(=O)O)CCCCC2)c1ccco1,?,0.4,-4.0%,8.0%,16.1%
SMILES,Menin-MLL TR inh,Menin-MLL FL inh,ClpP mod,CXXC DNA block,p53 reactivation
Cc1nnc(N2CCN(c3ccccc3F)CC2)c2c1nnn2Cc1ccccc1Cl,nt,nt,1.1%,nt,nt
Cc1ccc2nc(-c3ccccc3)cc(C(=O)NCCCn3ccnc3)c2c1,-2.5%,-1.5,15.8µM*,8.6%,4.3%
COC(=O)c1ccc(NC(=O)CN(C2CCCCC2)S(C)(=O)=O)cc1,?,3.7,0.708µM*,12.0%,-0.5%
OC(c1ccccc1)c1nc2ccccc2n1Cc1c(F)cccc1Cl (stereo not given),nt,nt,2.4%,nt,nt
CC1=C(C(=O)OC(C)C)C(c2cccnc2)C2=C(CCCC2=O)N1 (stereo not given),-2.9%,-1.2,28.2µM*,-5.9%,-2.3%
O=C(CSc1ccc(-c2cccnc2)nn1)Nc1ccccc1F,12.5%,1.8,-4.4%,-0.2%,20.5%
CN(C)c1ccc(N=Cc2ccncc2)cc1,nt,nt,0.8%,nt,nt
Cc1cc(NC(=O)CSc2nc(N)c(NC(=O)c3ccccc3)c(=O)[nH]2)no1,-25.4%,1.5,nt,2.8%,0.7%
CCCCNc1nc(CC)c2c(c1C#N)CCCC2,-9.3%,-3.0,28.2µM*,-8.1%,-2.1%
Nc1ccc2nc(-c3ccccn3)[nH]c2c1,4.8%,4.2,31.6µM*,1.6%,?
Cc1ccc(C2NC(=O)c3ccccc3N2)c(C)c1 (stereo not given),nt,nt,28.2µM*,nt,nt
Clc1ccc(-n2nnnc2-c2cnc(-c3ccncc3)nc2-c2cccs2)cc1,3.9%,2.1,-6.7%,-1.0%,-10.8%
CCOC(=O)COc1ccccc1C1Nc2ccccc2C(=O)N1c1cccc(Cl)c1 (stereo not given),nt,0.1,25.1µM*,-0.2%,14.2%
O=C(NCC1CCCO1)C1c2ccccc2C(=O)N1Cc1ccc2c(c1)OCO2 (stereo not given),-9.9%,3.3,22.4µM*,-7.1%,-1.8%
CCOc1ccc(S(=O)(=O)N(CC(=O)Nc2ccc3c(c2)OCO3)c2ccccc2)cc1,nt,nt,2.0%,nt,nt
O=C1CCCc2[nH]c(=O)c(C(=O)NCc3ccccc3)cc21,nt,nt,-24.7%,nt,nt
COc1ccccc1CNC(=O)CS(=O)Cc1nc(-c2ccc(OC)c(OC)c2)oc1C (stereo not given),-4.5%,4.9,31.6µM*!,-4.7%,-6.5%
COc1cc2c(C(=O)O)c(C)n(CC(C)C)c2c2ccccc12,?,0.0,35.5µM*,-2.7%,24.0%
Clc1ccc(/C=N/c2c(-c3ccco3)nc3ccccn23)cc1,?,-10.5,?,-7.9%,5.7%
O=C1CCCC2=C1C(c1ccco1)Nc1ccc3ccccc3c12 (stereo not given),?,9.1,35.5µM*,1.2%,?
CNc1ccc(C(=O)Oc2cc(O/N=[N+](\[O-])N(C)C)c([N+](=O)[O-])cc2[N+](=O)[O-])cc1,?,-1.2,nt,nt,nt
Cn1nnnc1SCCCNCc1ccccc1OCc1ccc(Cl)cc1,nt,nt,-4.1%,nt,nt
O=S(=O)(c1ccccc1Cl)N1CCN(c2nc(-c3ccccc3)nc3ccccc23)CC1,nt,nt,1.2%,nt,nt
COc1ccc2c(=O)c(C)c(-c3ccccc3)oc2c1CN(C)C,-2.3%,-3.8,nt,-8.7%,nt
